Shown are actives, neighbours in structure and some others; about 1.2% of the full set was active somewhere.
Avidin fluor: avidin bead compound fluorescence profile; AID 1775; Avidin beads, compound fluorescence 488/530 nm, flow cytometry; stronger effect = higher value; fluorescence (KMESF) at 10 µM; hit rate 0.38% among 220,000; in the data active means fluorescence above about 47
RGS4-Gao reg: modulates binding of RGS4 to human Galphao | P09471 | Multiplexed bead flow cytometry; actives lie on both sides | binding response (% of control), % at 10 µM | hit rate 0.33% among 220,000 | AID 1415; in the data active means binding response below about 49% or above about 150%; inactive means in between;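 further: fluorescent Galphao activated with aluminum fluoride binding bead-coupled RGS4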
Target sequence (P09471 whole entry, looked up): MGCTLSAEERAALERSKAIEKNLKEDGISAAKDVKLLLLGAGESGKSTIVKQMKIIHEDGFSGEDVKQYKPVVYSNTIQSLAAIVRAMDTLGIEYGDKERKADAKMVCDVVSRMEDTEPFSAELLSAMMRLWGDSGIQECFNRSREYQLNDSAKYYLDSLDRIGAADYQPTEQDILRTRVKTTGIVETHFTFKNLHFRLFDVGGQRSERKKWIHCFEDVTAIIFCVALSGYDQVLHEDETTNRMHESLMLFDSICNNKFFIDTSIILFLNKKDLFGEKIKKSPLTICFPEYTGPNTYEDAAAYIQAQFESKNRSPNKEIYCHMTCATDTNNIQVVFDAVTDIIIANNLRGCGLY
RGS16-Gao HTS: regulators of human RGS16-Galphao interaction | binding response (% of control), % at 10 µM | bead-based flow cytometry RGS16-Galphao binding, fluorescence; actives lie on both sides | AID 1441 | hit rate 0.38% among 220,000 | O15492+P09471; call rule not given here;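 further: Galphao activated by GDP with aluminum fluoride before binding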
Target sequence (O15492 whole entry, looked up): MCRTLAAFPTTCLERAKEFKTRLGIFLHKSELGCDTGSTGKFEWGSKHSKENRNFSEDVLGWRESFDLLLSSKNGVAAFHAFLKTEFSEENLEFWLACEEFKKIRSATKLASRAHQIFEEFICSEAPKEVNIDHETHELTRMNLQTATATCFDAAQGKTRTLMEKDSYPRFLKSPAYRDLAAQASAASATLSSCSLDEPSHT
Target sequence (P09471 whole entry, looked up): as the sequence (P09471 whole entry, looked up) above
RGS8-Gao reg: modulates binding of RGS8 to human Galphao; multiplexed bead flow cytometry; actives lie on both sides; response (percent of control binding), % at 10 µM; hit rate 0.34% among 220,000; in the data active means response below about 60% or above about 140%; inactive means in between;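 further: Galphao activated as the GDP aluminium fluoride complex binding bead-coupled RGS8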
RGS7-Gao: modulates binding of RGS7 to human Galphao. Multiplexed bead flow cytometry; actives lie on both sides. binding response (% of control), % at 10 µM. hit rate 0.35% among 220,000; in the data active means binding response below about 49% or above about 150%; inconclusive means no clear call, values can overlap the other calls; inactive means in between;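 further: fluorescent Galphao held in activated GDP-AlF4 state binding bead-coupled RGS7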
GSH fluor: GSH bead compound fluorescence profile; GSH beads flow cytometry, compound fluorescence 488/530 nm; stronger effect = higher value; fluorescence (KMESF) at 10 µM; hit rate 0.25% among 190,000; in the data active means fluorescence above about 89;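 further: glutathione beads carrying GST-tagged Bcl family fusion proteins plus one bare bead set; values are compound well signal with DMSO vehicle wells as background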
* marks the source's active call; other numbers are inactive results; ? = inconclusive; . = not tested or not shown.

SMILES | Avidin fluor | RGS4-Gao reg | RGS16-Gao HTS | RGS8-Gao reg | RGS7-Gao | GSH fluor
CC(=O)Oc1ccc2oc(C)c(C(=O)N3CCOCC3)c2c1 | 25 | 96.3 | 97.3 | 98.6 | 95.1 | 21
CCCn1c(=S)[nH]c2cc(Cl)ccc21 | 10 | 100.3 | 98.2 | 98.6 | ? | .
CCCCn1nc2cc(C(=O)NCCc3cccs3)ccc2c1OCC | 7 | 100.2 | 97.6 | 100.6 | 100.5 | 54
CCOC(=O)Cc1csc(NC(=O)CSc2nnc(-c3ccc(C)cc3)o2)n1 | 7 | 95.6 | 103.5 | 98.6 | 98.3 | 36
CCOC(=O)N1CCN(CC(=O)N2CCC(C(N)=O)CC2)CC1 | 8 | 93.0 | 93.6 | 93.6 | 93.9 | 23
Cc1c(C(=O)NC(C)CCc2ccccc2)cccc1[N+](=O)[O-] (stereo unspecified) | 19 | 105.6 | 113.4 | 106.1 | 104.0 | 7
Cc1nnc(N(Cc2ccco2)C(=O)c2ccc(C#N)cc2)s1 | 7 | 99.1 | 96.0 | 100.9 | 98.8 | 110*
O=C(c1cnccn1)N(Cc1ccco1)C1(C(=O)NC2CCCC2)CCCCC1 | 13 | 100.3 | 104.6 | 100.0 | 102.5 | 49
CCOC(=O)CN1C(=N)N(c2nc(NC(C)C)nc(NC(C)C)n2)CC1=O | 7 | 102.5 | 106.3 | 101.3 | 100.2 | 22
CCc1cccc(CC)c1NC(=O)COC(=O)c1cccc(S(=O)(=O)N2CCc3ccccc3C2)c1 | 3 | 100.5 | 101.9 | 101.3 | 98.0 | 17
COC(=O)c1ccccc1NC(=O)c1cccc(NC(=O)C(C)C)c1 | 10 | 103.6 | 98.8 | 104.6 | 98.8 | 19
CCN(CC)c1ccc(/C=c2\sc3nnc(-c4ccccc4Cl)n3c2=O)cc1 | 28 | 133.9 | 133.4 | 100.4 | 125.0 | 104*
Cc1ccc(C(C(=O)NC2CCCCC2)N(CC2CCCO2)C(=O)CNC(=O)c2ccco2)cc1 (stereo unspecified) | 10 | 84.5 | 115.6 | 100.1 | 94.1 | 13
CCn1c2ccccc2c2cc(NC(=O)N3CCOCC3)ccc21 | 47* | 105.3 | 113.8 | 104.1 | 104.4 | 13
C/C(=N\NS(=O)(=O)c1ccccc1)c1cc(Cl)cc(Cl)c1O | 15 | 103.4 | 106.3 | 102.5 | 100.0 | 10
CCCCCCc1cc2cc(-c3nnc(-c4cc(OC)c(OC)c(OC)c4)o3)c(=O)oc2cc1O | 7 | 99.7 | 97.8 | 98.2 | 99.0 | 113*
CCc1ccc2c(c1)c1nc(C)sc1n2CC(=O)OC | 51* | 103.7 | 105.1 | 101.6 | 102.3 | 26
CCOC(=O)CN(C(=O)CSc1nnc2c(n1)[nH]c1c(C)cc(C)cc12)c1ccccc1 | 7 | 108.6 | 111.4 | 104.8 | 105.0 | 257*
Cc1ccc(Cl)cc1NC(=O)COC(=O)CC1CC2CCC1C2 (stereo unspecified) | 9 | 101.9 | 103.9 | 104.5 | 104.7 | 262*
Cc1cccc(NC(=O)c2cnn3ccccc23)c1C | 4 | 95.5 | 96.7 | 98.2 | ? | .
O=C(O)c1ccc2c(=O)[nH]c(CN3CCOCC3)nc2c1 | 62* | 95.6 | 105.3 | 99.5 | 140.0 | 11
COc1ccc(N2CCN(C(CNC(C)=O)c3ccco3)CC2)cc1 (stereo unspecified) | 10 | 107.2 | 108.2 | 102.8 | 106.5 | 14
COc1ccc(OC)c(-c2c3cc(O)c(=O)cc-3oc3cc(O)c(O)cc23)c1 | -3 | 38.7* | 17.0* | 35.7* | 4.7* | 274*
CCCS(=O)(=O)N1CCCC(C(=O)NCC(OC)OC)C1 (stereo unspecified) | 5 | 102.5 | 110.6 | 101.5 | 102.4 | 14
CCOC(=O)c1ccc(C(=O)OCC)c(NC(=S)Nc2ccc([N+](=O)[O-])cc2OC)c1 | 5 | 100.8 | 92.8 | 101.0 | 100.5 | 12
SMILES | Avidin fluor | RGS4-Gao reg | RGS16-Gao HTS | RGS8-Gao reg | RGS7-Gao | GSH fluor
CCOC(=O)c1ccc2nc(C)c(CCC(C)=O)c(Cl)c2c1 | 0 | 19.2* | 8.4* | 11.3* | 18.7* | 15
CN(C)C(=O)c1nc(C#N)c(N(C)C)o1 | 7 | 97.3 | 97.7 | 96.8 | 98.4 | 257*
COc1ccc(-c2[nH]nc3c2C(c2ccc(OC(=O)N4CCOCC4)cc2)C(C#N)=C(N)O3)cc1 (stereo unspecified) | 13 | 44.3* | 38.0 | 52.2* | 45.3* | 16
COc1ccc(NC(=O)c2coc3ccccc23)cc1OC | 6 | 97.4 | 98.9 | 96.6 | 98.3 | 259*
CCOC(=O)CCSc1cc(C)c2ccccc2n1 | 9 | 98.5 | 105.5 | 99.8 | 95.9 | 8
CCCCCCn1c(SCC(=O)c2c(N)n(C)c(=O)n(C)c2=O)nc2ccccc21 | 7 | 104.3 | 107.1 | 108.7 | 100.9 | 45
Cc1cc2ncn(C(=O)N3CCCCCC3)c2cc1C | 2 | 90.9 | 44.3 | 87.6 | 93.3 | 97*
Nc1cc(=O)[nH]c(SCc2ccc(Cl)cc2)n1 | 50* | 105.4 | 103.7 | 102.8 | 109.6 | 19
O=C(NC1CCS(=O)(=O)C1)C1C2CC3CC(C2)CC1C3 (stereo unspecified) | 55* | 102.3 | 100.9 | 101.0 | 119.1 | 59
CCOc1c(Br)cc(/C=C2/SC(=O)N(CC(=O)N3CCCC3)C2=O)cc1OC | 2 | 81.3 | 6.7 | 76.4 | 83.0 | 38
CC1(C)Cc2c(sc3nnn(CC(=O)Nc4ccccc4)c(=O)c23)CO1 | 92* | 126.9 | 91.9 | 94.5 | ? | .
COc1ccc(NC(=S)N2CCN(CCN3C(=O)c4cccc5cccc(c45)C3=O)CC2)cc1 | 10 | 103.5 | 101.8 | 101.0 | ? | 14
Cn1c(N)c(C(=O)CSc2nc3ccccc3c(=O)n2Cc2ccccc2)c(=O)n(C)c1=O | 49* | 145.2 | 139.2 | 101.1 | ? | .
C=CCn1c(-c2ccc(C)cc2)nc2ccccc21 | 47* | 103.1 | 104.8 | 101.0 | 113.7 | 31
CCn1c(=O)cc(SCC(=O)Nc2cccc(C)n2)c2ccccc21 | 11 | 102.2 | 97.0 | 102.6 | 109.2 | 11
COc1ccc(NC(=O)/C(Cl)=C(/Cl)S(=O)Cc2ccccc2Cl)cn1 (stereo unspecified) | 7 | 96.6 | 63.1 | 92.6 | 97.8 | 9
COc1ccc(C(CC(=O)Nc2nccs2)n2cccc2)cc1 (stereo unspecified) | 49* | 105.0 | 101.4 | 102.0 | 107.3 | 12
O=C(COC(=O)c1ccccc1Oc1ccccc1)NCc1ccco1 | 7 | 90.7 | 92.4 | 100.7 | 97.2 | 263*
Cc1ccc(NC2=C(NCCO)C(=O)c3ccccc3C2=O)cc1 | 49* | 118.4 | 101.8 | 100.0 | 116.4 | 11
C=CCN(c1ccc(C(=O)Nc2ccc(NC(C)=O)cc2)cc1)S(C)(=O)=O | 14 | 106.2 | 104.5 | 101.5 | 106.2 | 9
COc1ccc(C(=O)NNC(=O)C2CCCN(C3CC(=O)N(c4ccccc4)C3=O)C2)cc1 (stereo unspecified) | 7 | 100.2 | 99.1 | 101.5 | ? | .
COCCCn1c(=O)/c(=C\c2ccc(OC(F)F)c(OC)c2)s/c1=C(/C#N)C(=O)NCCOC | 8 | 104.6 | 103.2 | 102.5 | ? | .

Screening data: PubChem BioAssay, NMMLSC
